Source: PubChem (National Center for Advancing Translational Sciences (NCATS))
G9a inh = blocks human histone lysine methyltransferase G9a; Q96KQ7; G9a H3K9 monomethylation, AlphaScreen, 2 h; Potency, µM (doses to about 102 µM), for inactives: top-dose activity, negative = inhibition, most hits filed as inhibitors; actives 8.8% (n = 350,000); further: on the % scale 0 is the no-effect control and ±100 the full control effect; nearly all actives have a fitted effect of over 75% in size
Target sequence (Q96KQ7 913-1193 limits assumed): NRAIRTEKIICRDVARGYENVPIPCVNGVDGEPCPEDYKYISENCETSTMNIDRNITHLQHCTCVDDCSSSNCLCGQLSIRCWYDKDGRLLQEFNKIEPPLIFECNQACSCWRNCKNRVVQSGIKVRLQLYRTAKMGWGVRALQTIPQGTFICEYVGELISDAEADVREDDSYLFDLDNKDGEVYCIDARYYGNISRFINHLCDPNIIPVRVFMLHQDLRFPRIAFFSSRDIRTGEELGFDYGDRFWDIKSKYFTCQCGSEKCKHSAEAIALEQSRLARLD
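G9a (20 nM) preincubated 15 min RT with compounds, then 500 nM biotinylated H3K9 peptide and 20 uM SAM added; 2 h RT reaction. Monomethyl-H3K9 product detected by AlphaScreen with anti-H3K9me1 antibody, streptavidin donor and anti-rabbit IgG acceptor beads.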
12-LOX inh = ALOX12 (human) lipoxygenase inhibition. P18054. purified 12hLO, xylenol orange hydroperoxide absorbance. Potency, µM (highest dose often 108 µM), for the others: top-dose activity change, negative = inhibition, most hits filed as inhibitors. actives 1.1% (n = 580,000); further: on the % scale 0 is the no-effect control and ±100 the full control effect
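Purified human 12hLO at 150 nM in 25 mM Hepes, 0.01% Triton X-100, pH 7.0, preincubated 15 min at room temperature with compound. Reaction started with 40 uM arachidonic acid, 30 min at room temperature. Hydroperoxide measured by Fe-xylenol orange, 573/405 nm absorbance ratio.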
BAZ2B block = BAZ2B (human) inhibition | Q9UIF8 | AlphaScreen BAZ2B-H3K14Ac peptide displacement | Potency, µM (titrated, usually from 114 µM), inactives show top-dose activity change, negative = inhibition, hits mostly inhibitors | actives 4.4% (n = 360,000); further: on the % scale 0 is the no-effect control and ±100 the full control effect; nearly all actives have a fitted effect of over 60% in size
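AlphaScreen displacement of biotin-H3(5-23)K14Ac peptide (50 nM final) from BAZ2B (50 nM final) in PBS pH 7.4, 0.01% Tween-20; complex preformed 30 min RT, then compounds (top 110 uM) 30 min RT, beads 20 min dark.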
HP1b chromo inh = HP1-beta chromodomain-methylated histone interaction inhibition. AID 540317. AlphaScreen HP1-beta / biotin-H3K9me3 peptide binding. actives 0.56% (n = 390,000). P83916. Potency, µM (doses to about 114 µM), for inactives: at the top dose activity change, negative = inhibition, actives largely listed as inhibitors; further: nearly all actives have a fitted effect of over 70% in size
Target sequence (P83916 whole entry, looked up): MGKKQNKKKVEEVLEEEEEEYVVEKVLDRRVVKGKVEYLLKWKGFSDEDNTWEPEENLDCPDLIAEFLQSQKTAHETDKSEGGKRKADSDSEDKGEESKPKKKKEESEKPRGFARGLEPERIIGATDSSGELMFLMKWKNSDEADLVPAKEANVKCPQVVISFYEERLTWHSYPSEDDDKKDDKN
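Compound inhibition of the preformed complex between 50 nM HP1-beta and 50 nM biotinylated H3K9me3 peptide was read by AlphaScreen. Buffer was PBS pH 7.4 with 0.01% Tween-20. Incubations ran 30 min at room temperature, with 10 ug/mL donor/acceptor beads.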
Sfp PPTase inh = inhibitors of Bacillus subtilis Sfp phosphopantetheinyl transferase | Q9F4F7 | Biochemical Sfp PPTase activity, qHTS | Potency, µM, inactives show largest response in the series, negative = inhibition, hits mostly inhibitors | actives 3.5% (n = 310,000);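 further: the enzyme is Sfp with the accession as filed and its product quenches rhodamine fluorescence; 0% = enzyme reaction without inhibitor and -100% = no enzyme wells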
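Compounds were incubated with enzyme (final 15 nM) for 15 min at room temperature before substrate addition started the reaction. Fluorescence at 525 nm excitation, 598 nm emission was recorded immediately and after 30 minutes.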
JMJD2A Tudor inh = inhibitors of human JMJD2A Tudor domain | Potency, µM (series often up to 114 µM), without a hit: top-dose activity change, negative = inhibition, actives largely listed as inhibitors | actives 4.4% (n = 390,000) | O75164 | AlphaScreen JMJD2A-Tudor / H3K4me3 peptide binding | AID 504339; further: on the % scale 0 is the no-effect control and ±100 the full control effect; nearly all actives have a fitted effect of over 50% in size
Starred values were filed as active, the others as inactive; i = inactive; ? = inconclusive; . = no result shown; [ ] = dose if it differs, or a comment. The list is not random: actives were taken first. Their share in the collection is about 8.7%. The call rests on the fitted dose curve; in most records, active means well fitted curve in the direction sought with a large enough effect; inconclusive means small, poorly fitted or top-dose-only effect, or another doubt; inactive means no such curve, though single readings can be large; an effect the other way counts as inactive or inconclusive. Potency means the concentration at half of the fitted maximal effect.

SMILES	G9a inh	12-LOX inh	BAZ2B block	HP1b chromo inh	Sfp PPTase inh	JMJD2A Tudor inh
O=C(OCc1ccc(C(F)(F)F)cc1)c1cc2c(cc1[N+](=O)[O-])OCCO2	.	7%	.	.	.	.
COC(=O)/C(C#N)=C/c1c(N2CCCCCC2)nc2c(C)cccn2c1=O	36%	5%	23%	-1%	-13%	-33%
CCc1cccc(C)c1NC(=O)Cn1ccn(-c2ccc(OC)cc2)c(=O)c1=O	.	25%	.	.	.	.
CCN(/N=C/c1ccc(Cl)cc1)c1cc(=O)n(C)c(=O)[nH]1	-1%[59 µM]	-9%	1%	9%	-7%	40µM*
CCS(=O)(=O)N1CC2(CN(C(=O)Cc3ccccn3)[C@@H](CO)c3[nH]c4cc(OC)ccc4c32)C1	.	-28%	.	.	.	.
COCCN1C(=O)N[C@@H](c2ccc(Br)cc2)C(C(C)=O)=C1C	4%	.	3%	.	0%	.
CC1CCC(=O)N(CCOc2ccccc2)CC1 (stereo not drawn)	-32%	0%	8%	9%	3%	?
COC(=O)c1cc2oc(C)cc2n1Cc1ccc(C)cc1	14µM*	?	-37%	22%	.	-23%
c1cncc(CNc2nc(-c3ccoc3)nc3ccccc23)c1	.	?	.	.	40µM*	.
CN(C)c1ncnc2sc3c(c12)CCN(S(=O)(=O)c1ccccc1)C3	.	-2%	.	.	.	.
O=c1n(CC2CC2)nc2n1CCN(Cc1ccc3[nH]ccc3c1)CC2	.	40%	.	.	.	.
Cn1c(N2CCOCC2)c(/C=N/OC(=O)c2cccnc2Cl)c2ccccc21	?	-13%	-6%	48%	22µM*	-17%
N=C1S/C(=C\c2ccc(-c3ccccc3C(=O)O)o2)C(=O)N1c1ccc2c(c1)OCO2	3.5µM*	14µM*	20µM*	28µM*	?	22µM*
O=C(CCOc1ccccc1Cl)N1CCC(c2nnc3n2CCC3)CC1	.	7%	.	.	.	.
COC(=O)C1=COC(C)C2CN3CCc4c([nH]c5cc(OC)c(OC)cc45)C3CC12 (stereo not drawn)	-32%[12.7 µM]	?	50µM*	?	3%	25µM*
COc1ccc(C(NC(=O)c2ccco2)c2ccc(OC)c(OC)c2)cc1 (stereo not drawn)	4%[12.7 µM]	0%	3%	4%	4%	-11%
COc1ccc(S(=O)(=O)Nc2cccc(-c3ccc4nncn4n3)c2)c(OC)c1	11µM*	?	2%	?	.	3%
COc1ccc(N2CCN(C(=O)c3ccc(Br)cc3)CC2)c([N+](=O)[O-])c1	45µM*	-11%	25µM*	?	7%	79µM*
c1ccc(SCCCCN2CCOCC2)cc1	14%	-14%	-23%	14%	5%	-13%
Cc1ccc(-c2cc3c(=O)n(CCNC(=O)c4ccc(F)c(F)c4)ccn3n2)cc1C	.	8%	.	.	.	.
CCOc1ccc(CCNC(=O)C2CC=CCC2C(=O)OC(C)C)cc1OCC (stereo not drawn)	13%	-6%	-2%	27%	12%	-2%
COc1ccc(C2CC(=O)c3c(O)cc(O)cc3O2)cc1O (stereo not drawn)	.	-1%	.	27%	12%	-8%
Cc1ccc(NC(=O)C=C2CCCCC2)cc1	.	9%	.	.	.	.
CCCOc1ccc(Br)cc1/C=C(/C#N)C(=O)OC	.	-43%	.	.	.	.
O=C(CC12CC3CC(CC(Br)(C3)C1)C2)OC(C(=O)c1c[nH]c2ccccc12)c1ccccc1 (stereo not drawn)	.	-14%	.	.	.	.
SMILES	G9a inh	12-LOX inh	BAZ2B block	HP1b chromo inh	Sfp PPTase inh	JMJD2A Tudor inh
COc1cccc(OC)c1OCC(O)CN1CCN(c2ccccc2)CC1 (stereo not drawn)	?	17%	-6%	12%	7%	-16%
CCOC(=O)Cc1csc(NC(=O)/C=C/c2ccc(Br)o2)n1	50µM*	-12%	-33%	21%	?	-11%
Cc1cccc(CNC(=O)c2ccccc2NC(=O)c2cccs2)c1	.	19%	.	.	.	.
C/C(CCc1oc2ccccc2c1-c1ccc(C)o1)=N/O	?	0%	?	-28%	28µM*	56µM*
Fc1ccccc1/C=C1\CCCC2=C1Nc1nnnn1C2c1ccccc1F (stereo not drawn)	50µM*	-17%	-4%	23%	-25%	-25%
Nc1cc(Br)c(N)c(Br)c1	50µM*	0%	-32%	-4%	-1%	-15%
COc1ccc2c(c1C)CCCC2	.	20%	.	.	.	.
Cc1cc(C)cc(N2C(=O)C=CC2=O)c1	.	?	.	13µM*	.	20µM*
Cn1c([C@H]2CCN(C(=O)COc3ccccc3)C2)nc2ccccc21	.	-19%[176 µM]	.	.	.	.
Cc1cccc(NC(=O)c2ccccc2NC(=O)c2ccco2)c1	40µM*	i	?	26%	?	-1%
C=CCOc1ccc(C=NNc2ccc(S(=O)(=O)Nc3ccccc3C(=O)O)cc2[N+](=O)[O-])cc1OC	.	?	.	?	.	16µM*
Nc1ncnc(Nc2ccc(Cl)c(Cl)c2)c1[N+](=O)[O-]	.	33%	.	.	.	.
COc1ccc(OC)c(S(=O)(=O)N/N=C(/C)c2ccc3c(c2)OCO3)c1	32µM*	0%	-13%	49%	14%	-1%
CCN1/C(=C/c2cccc[n+]2C)Sc2ccc(OC)cc21	50µM*	29%	-34%	-3%	-8%	18µM*
CNc1nc2c3ccccc3n(C(C)=O)c2s1	?	-10%	-3%	-6%	-15%	-13%
CN=c1scc(-c2ccccc2F)n1/N=C(\C)c1cccnc1	16µM*	-2%	35µM*	?	7%	16µM*
COc1cccc(NS(=O)(=O)c2ccc3c(c2)CCC(=O)N3)c1	.	.	.	.	.	-3%
Oc1ccc(C(=S)N2CCCCCC2)cc1	32µM*	-11%	-1%[57.1 µM]	-18%	56µM*	-32%
C/C=C\C(=O)Nc1cccc(C2=NOC3(C2)C[C@@H](C(N)=O)N(C(=O)CC(c2ccccc2)c2ccccc2)C3)c1 (stereo partly drawn)	8%[12.7 µM]	-2%	?	1%	-10%	?
CC(C)(C)c1ccc(C(=O)Nc2nnc(C3=COCCO3)o2)cc1	-1%	102%	?	17%	4%	-12%
COc1cc(OC)cc(C(=O)OCC(=O)Nc2nnc(-c3ccccc3)o2)c1	.	3%	.	73%	.	50µM*
CCN(Cc1ccccc1)C(=O)CCc1nc(-c2ccc(C)cc2)no1	140%	0%	43%	80%	-6%	20%
